High-throughput results: PubChem BioAssay, National Center for Advancing Translational Sciences (NCATS)
Hits are enriched below; roughly 6.2% of the tested compounds scored in any of these assays.
HCMV inh = blocks human cytomegalovirus replication | HFF cells, HCMV-luciferase reporter, 72 h; stronger effect = lower value | activity change, negative = inhibition, % at 57.5 µM | hit rate 4.5% among 410,000 | AID 1259415; in the data active = activity change below about -60%; inconclusive = no clear call, values can overlap the other calls; inactive = above about -39%
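Human foreskin fibroblasts infected with luciferase-reporter HCMV at MOI 1 PFU/cell, compounds at two doses. Luciferase measured 72 h post infection; normalized to buffer-only basal and Salinomycin (10uM) controls.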
MARV entry inh = blocks Marburg virus binding to or entry into cells; Potency, µM (doses to about 37.8 µM), for the others: at the top dose activity change, negative = inhibition, most hits filed as inhibitors; hit rate 1.8% among 300,000; Marburg virus pseudotyped entry inhibition, cell reporter; AID 540276; calls by dose curve; tested in HEK293 cells; also: potency is read from the fitted curve at half-maximal effect
FMDV inh = foot and mouth disease virus antiviral activity. FMDV antiviral cell-based qHTS. Potency, µM (highest dose often 57.9 µM), for inactives: at the highest dose activity change, negative = inhibition, hits mostly inhibitors. hit rate 1.2% among 410,000. AID 1159524; calls by dose curve; tested in HEK293T cells; also: read-out not given here; potency is read from the fitted curve at half-maximal effect; nearly all actives have a fitted effect of over 45% in size
Lassa entry inh = inhibitors of Lassa virus binding or cell entry; Lassa virus pseudotype entry inhibition, cell reporter; Potency, µM (highest dose often 37.9 µM), without a hit: at the top dose activity change, negative = inhibition, usual class: inhibitors; hit rate 1.2% among 300,000; calls by dose curve; tested in HEK293 cells; also: potency is read from the fitted curve at half-maximal effect; nearly all actives have a fitted effect of over 50% in size
* = called active by the depositor; ? = inconclusive; · = not tested or not shown; ! = repeats disagree; [ ] = remark or other dose. % is scaled to controls: 0 for no effect and ±100 for the full control effect.

SMILES | HCMV inh | MARV entry inh | FMDV inh | Lassa entry inh
CCOC(=O)N1CCN(CC(=O)Nc2c(C(=O)OC)[nH]c3ccc(Cl)cc23)CC1 | ? | ? | 32µM* | ?
COc1cccc(S(=O)(=O)N(C)C[C@H]2OCc3cnnn3CCCC(=O)N([C@H](C)CO)C[C@@H]2C)c1 | 26 | · | 0% | ·
CCOc1cc(/C=N\Nc2nc(Nc3ccccc3)nc(N3CCOCC3)n2)ccc1OC(=O)c1ccco1 | -5 | 3.3µM* | -7% | ?
CCN(CC)S(=O)(=O)c1cc(NC(=O)CSc2nc3c(cc2C#N)C(=O)CC(C)(C)C3)ccc1C | -85* | ? | ? | ?
O=C(CC1C(=O)N(Cc2ccccc2)C(=S)N1CCN1CCOCC1)Nc1ccc(F)cc1 (configuration not stated) | -69* | 6%[46.1 µM] | 15% | 1%
Cc1ccc(C(=O)NCCNC(=O)c2ccc(C)o2)o1 | 24 | · | -2% | ·
COc1ccc(/C=N/Nc2nc(-c3cccc(S(=O)(=O)N4CCCC4)c3)cs2)c(OC)c1 | -65* | ? | ? | ?
Cc1ccccc1CCNC(=O)c1cc2ccccn2n1 | 89 | · | 27% | 3%[46.1 µM]
Cc1cc(C)c(NC(=O)C2CC(=O)N(Cc3ccccc3)C2)c(C)c1 (configuration not stated) | -31 | 0%[46.1 µM] | -13% | -3%
CC(=O)c1c(C)oc2ccc(N(C(C)=O)S(=O)(=O)c3ccc(Br)cc3)cc12 | ? | ? | ? | -13%
O=C(NCCN1CCOCC1)C1CCC(=O)N1Cc1ccc(F)cc1 (configuration not stated) | 8 | 10% | 17% | 7%
CCCCN1C(=O)C(CC(=O)NC2CCCCC2)CC(C(=O)N2CCOCC2)=C1C (configuration not stated) | -9 | · | -19% | ·
Oc1ccc(/C=N/Nc2ccc(C(F)(F)F)cn2)c(O)c1 | -94* | · | · | ·
CCOC(=O)C1=C(C)N=C2c3ccccc3C(=O)C2C1c1ccc(Cl)cc1 (configuration not stated) | -80* | ? | ? | ?
COC(=O)C1Cc2ccccc2CN1C(=O)CCl (configuration not stated) | ? | 7.1µM* | 22µM* | ?
Cc1ccc(N/C(SCc2ccccc2C)=C(/C#N)C(=O)NCc2ccco2)cc1C | -18 | ? | -27% | ?
CCOc1ccc(C(=O)NNC2CC(=O)N(CCc3ccccc3)C2=O)cc1OC (configuration not stated) | -9 | 24% | -18% | -19%
O=C1[C@H](Cc2ccccc2)NCC=CC[C@@H](c2ccc(Cl)cc2)N1Cc1ccccc1 | -24 | · | -21% | ·
CC1(C)CC(=O)C(CS(=O)(=O)c2ccccc2)=C(Cl)C1 | -68* | · | -17% | ·
CCOC(=O)Cn1c(S(=O)(=O)Cc2ccc(F)cc2)nc(-c2ccccc2)c1-c1ccccc1 | -78* | 4.1µM* | -3% | 2.6µM*
CCCc1c(-c2ccccc2)ncn1Cc1ccccc1OC | -17 | · | ? | ·
CCOC(=O)c1c(NC(=O)CSc2ncccn2)sc2c1CCN(Cc1ccccc1)C2 | 29 | 16µM* | ? | ?
CCC(=O)[C@@H](C)[C@@H](OC(C)=O)[C@H](C)C[C@@H](C)[C@H]1OC(=O)C[C@@]2(O)CC=C(C)C(O2)C(C)=CCCC[C@H](O[C@H]2C[C@@H](OC(N)=O)[C@H](OC(C)=O)[C@@H](C)O2)C=C[C@H](C)C[C@H]1C | ? | · | -29% | ·
Cc1ccc(CNC(=O)CCSCCC(=O)NCc2ccc(C)cc2)cc1 | -3 | 1% | 4% | 4%
COc1ccc(NC(=O)Nc2cn(CC(C)C)c(=O)c3ccccc23)c(OC)c1 | -104* | · | 0% | 14%[46.1 µM]
SMILES | HCMV inh | MARV entry inh | FMDV inh | Lassa entry inh
CCS(=O)(=O)c1nc2ccccc2n1Cc1ccccc1Cl | -67* | · | 0% | ·
Cc1ccc(OCC(O)CNC2CCCC2)c(C)c1 (configuration not stated) | 89 | · | 1% | ·
O=C(c1cn(-c2ccccc2)nc1-c1cccs1)N1CCN(c2ccc(F)cc2)CC1 | -21 | ? | ? | ?
C/C(=N\Nc1nc(C)cc(-c2ccccc2)n1)c1ccc(C)o1 | -63* | -17%[46.1 µM] | ? | ?
O=C(NCCCN1CCN(c2ccc(F)cc2)CC1)c1ccc2nc(Cc3ccccc3)oc2c1 | ? | · | 11µM* | -16%[46.1 µM]
CC(C)(C)c1ccc(S(=O)(=O)/N=C2\C=C(NS(=O)(=O)c3ccccc3)C(=O)c3ccccc32)cc1 | -11 | -11%[46.1 µM] | 28% | ?
Clc1ccc(-c2cn(-c3ccc(Cl)cc3)c3[n+]2CCCCC3)cc1 | ? | ? | ? | 21%
CC(=O)Nc1ccc(NC(=O)CSc2n[nH]c(-c3cccs3)n2)cc1 | -6 | 18% | -8% | 20%
O=C(CCCN1C(=O)S/C(=C\c2ccccc2)C1=O)NNC(=O)c1ccccc1O | -83* | 1.8µM* | ? | ?
COc1ccc(CCNC(=O)c2ccc(Cl)c(S(=O)(=O)N(C)c3ccccc3)c2)cc1 | -68* | ? | 28µM* | ?
CC(=O)C[C@H](O)CC(=O)[C@H]1OC(=O)CC/C=C\Cc2ccccc21 | -61* | · | -6% | ·
COc1ccc(/C=C2\C(=O)c3ccccc3OC2c2ccccc2)cc1 (configuration not stated) | 1 | · | -17% | ·
COCC(=O)Nc1c(C(=O)Nc2ccc3c(c2)OCCO3)oc2ccccc12 | 56 | 11µM* | 0% | ?
Cc1c2cnn(CC(=O)N3CCOCC3)c(=O)c2c(C)n1Cc1ccc(F)cc1 | -5 | · | · | ·
C=CC[n+]1c(/C=C2\C=Cc3cc(C)ccc3N2CC)ccc2ccccc21 | -102* | 4.1µM* | ? | 7.3µM*
O=C1CCC(=O)N1c1ccccc1OS(=O)(=O)c1ccccc1 | -97* | ? | -9% | 6%
CCc1nc(SCc2ccc(C(=O)OC)o2)c2c(=O)n(C)c(=O)n(C)c2n1 | 5 | · | ? | ·
Cc1ccc(C(=O)OC[C@H]2O[C@H](Cl)C[C@H]2OC(=O)c2ccc(C)cc2)cc1 | · | 1%[14.2 µM] | · | ·
CC(=O)Nc1ccc(NC2=Nc3ccccc3N3C2=Nc2c(c(C)nn2-c2ccccc2)C3c2ccccc2)cc1 (configuration not stated) | -99* | ? | 10µM* | ?
Cc1ccc(N(CCC(=O)O)S(=O)(=O)c2ccc(C)cc2)cc1 | -7 | ? | 0% | -11%
Cc1cc(C(=O)CSc2cccc[n+]2[O-])c(C)n1-c1ccc(OC(F)F)cc1 | -73* | · | 5% | ·
CCC(=O)N1CCc2cc(Br)cc(S(=O)(=O)CCC(=O)NCC3CCCO3)c21 (configuration not stated) | -109* | ? | -17% | 4%
C[C@@H]1CN([C@H](C)CO)S(=O)(=O)c2ccc(C#Cc3ccccc3)cc2O[C@H]1CN(C)C(=O)Nc1ccc2c(c1)OCO2 | -87* | · | -20% | ·
CCc1ccc(NC(=O)C2CCN(S(=O)(=O)c3cccs3)CC2)cc1 | -65* | -9%[46.1 µM] | ? | ?
CN(c1ccccc1)S(=O)(=O)c1ccc2[nH]c(=O)oc2c1 | 2 | -4%[46.1 µM] | 3% | 7%
O=C1CC(c2ccccc2)CC(O)=C1C=NC1CCCCCC1 (configuration not stated) | 10 | -4% | · | ?
O=C(NCCc1ccccc1)c1ccc(CS(=O)(=O)c2ccc(Cl)cc2)o1 | -60*! | · | -30% | -28%[46.1 µM]
Cc1ccc(S(=O)(=O)/N=C2\C=C(Nc3cccc(C(=O)O)c3)C(=O)c3ccccc32)cc1 | 3 | ? | -12% | ?
